Assay outcomes as filed in PubChem.
This is a sample that favours compounds with a hit; in the whole collection about 4.8% have one here.
hgDAF12 agonist: agonists of H. glycines DAF-12 nuclear receptor | AID 687014 | actives 1.8% (n = 370,000) | activation, % at 6.8 µM | HEK293 GAL4-hgDAF12 UAS-luciferase reporter, agonist luminescence; normalized to butyrate control;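 active means activation above a cutoff set at the mean of all screened compounds plus 3 SD, cut at about 10% in these data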;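 further: 0% = DMSO wells and 100% = sodium butyrate wells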
ssDAF-12 act: activators of S. stercoralis DAF-12 nuclear receptor; HEK293 ssDAF-12/GRIP1 lit1-tk-luc reporter, luminescence; % of 3 µM dafachronic acid response; activation, % at 6.8 µM; actives 1% (n = 370,000); AID 652126;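 active means activation above the mean over all tested compounds plus 3 SD, cut at about 0.9% in these data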;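 further: 0% = DMSO-only wells and 100% = 3 µM delta7-dafachronic acid wells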
DAX1 inh-1: blocks DAX1 repression of SF-1 activated StAR promoter | actives 1.1% (n = 370,000) | inhibition, % at 6.8 µM | AID 652010 | HEK293T StAR-luciferase reporter, SF-1/DAX-1 repression relief;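 active means inhibition above the mean over all tested compounds plus 3 SD, cut at about 3.6% in these data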;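 further: 0% = DAX-1 cells with DMSO and 100% = cells lacking DAX-1 with DMSO; higher inhibition means more luminescence from relief of DAX-1 repression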
SMARCA2 activ: activators of SMARCA2 function | AID 652017 | activation, % at 9.1 µM | actives 1% (n = 370,000) | MG213 cells, MMTV-luciferase reporter, dexamethasone, overnight; in the data active means activation above about 7.8%;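 further: 0% = vehicle wells and 100% = reference activator wells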
DAX1 inh-2: inhibits human nuclear receptor DAX1; HEK293 Gal4-DAX1 luciferase reporter, luminescence; actives 0.99% (n = 340,000); AID 504766; inhibition, % at 6.75 µM;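 active means inhibition above the mean over all tested compounds plus 3 SD, cut at about 4.2% in these data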;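 further: 0% = DAX1-transfected cells with DMSO and 100% = empty-vector control cells with DMSO; inhibition shows as a rise in luminescence from relieved DAX1 repression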
Target sequence (P51843 207-470 limits assumed): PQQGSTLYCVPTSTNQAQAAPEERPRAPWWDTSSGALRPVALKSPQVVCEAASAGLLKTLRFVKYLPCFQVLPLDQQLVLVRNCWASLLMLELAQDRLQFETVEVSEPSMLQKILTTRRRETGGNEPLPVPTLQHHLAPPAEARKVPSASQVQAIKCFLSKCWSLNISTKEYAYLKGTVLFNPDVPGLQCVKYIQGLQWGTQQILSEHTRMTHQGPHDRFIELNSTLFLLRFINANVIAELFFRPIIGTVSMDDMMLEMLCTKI
hcDAF-12 act: activates DAF-12 receptor from parasite H. contortus. activation, % at 6.8 µM. actives 1.4% (n = 370,000). HEK293 hcDAF-12 lit1-tk-luc reporter, luminescence; 0% DMSO, 100% Δ7-dafachronic acid. AID 652067;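 active means activation above the mean of all tested compounds plus 3 SD, cut at about 5.5% in these data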;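 further: 100% = response to 3 µM Δ7-dafachronic acid high control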
* hit, by the source's call; . = not tested or not shown.

SMILES	hgDAF12 agonist	ssDAF-12 act	DAX1 inh-1	SMARCA2 activ	DAX1 inh-2	hcDAF-12 act
CC1OC(OC2C(O)CC(OC3C(O)CC(OC4CCC5(C)C(CCC6C5CCC5(C)C(C7=CC(=O)OC7)C(O)CC65O)C4)OC3C)OC2C)CC(O)C1O (stereo not given)	-9	-2	16*	1	-4	3
C=CCN1C[C@H](C)N(C(c2ccc(C(=O)N(CC)CC)cc2)c2cccc(OC)c2)CC1C (stereo not given in full)	0	-1	0	6	.	3
NC(=S)N/N=C/c1coc2ccccc2c1=O	3	1.2*	0	1	-1	0
COc1ccccc1N1CCN(Cc2ccc(F)cc2)CC1	0	-1	0	-3	0	-1
Clc1ccccc1NC1=NCCCS1	1	-1	0	0	0	0
C=CCN1CC[C@]23c4c5ccc(O)c4OC2C(=O)CC[C@@]3(O)[C@H]1C5 (stereo not given in full)	3	-2	0	0	.	-1
CC1=CC(C)CC(C)OC(=O)CC(c2ccc(O)cc2)NC(=O)C(Cc2c(Br)[nH]c3ccccc23)N(C)C(=O)C(C)NC(=O)C(C)C1 (stereo not given)	-8	-1	-2	-5	-1	-3
Cc1ccc(S(=O)(=O)N2Cc3cnnn3-c3ccccc3C2C#N)cc1 (stereo not given)	2	0	0	-4	0	2
Cc1cc(C(=O)OC(C)C(=O)Nc2ccccc2)c(C)n1C1CC1 (stereo not given)	2	-2	-2	-4	-1	-1
CC1=Nc2ccccc2/C1=C/c1c(O)n(C)c(=O)[nH]c1=O	2	1	0	-2	3	6.4*
Cc1nc2ncnn2c(C)c1CCC(=O)N1CCC2(CC1)OCCO2	-1	-2	0	-4	4.6*	-1
CCOC(=O)CC[C@@H]1CC[C@]2(CCCN(Cc3ccccn3)C2)O1	-1	-2	0	-2	.	0
Cc1ccc(-n2c(O)c(C=NCc3ccccn3)c(=O)[nH]c2=S)cc1	3	-1	0	-5	5.1*	0
O=c1[nH]c(=S)[nH]c(O)c1N=Nc1ccc(OC(F)F)cc1	4	0	2	3	4.4*	1
Cc1cc(N2CCNC[C@H]2C)ccc1N1CCN[C@H](C)C1	4	-1	0	-3	.	2
COc1ccc(Cl)cc1N=Cc1c(O)n(C)c(=O)n(C)c1=O	4	-1	0	0	0	-3
CC[N+](C)(CC)CCCCOc1ccc2c(c1)C(=O)c1cc(OCCCC[N+](C)(CC)CC)ccc1-2	3	-2	0	-1	5.5*	-1
CCCC1C(C#N)=C(N)Oc2c1c(=O)oc1ccccc21 (stereo not given)	1	-1	1	1	4.6*	-2
COC(=O)[C@@]1(O)c2c(oc3cccc(O)c3c2=O)C=C[C@H]1O	-10	-1	-4	-6	.	-3
Fc1ccccc1CCNCc1cccc2ccccc12	0	-2	0	0	-1	1
O=C(Nc1ccccc1)c1c(O)c2c(n(Cc3ccco3)c1=O)CCCC2	2	0	0	-3	4.3*	5
CSCCC(c1nnnn1-c1c(C)cccc1C)N1CCC2(CC1)C(=O)NCN2c1ccccc1 (stereo not given)	1	-1	0	-1	.	-1
CN1c2ccc(Br)cc2[C@@H]2NCC[C@@H]2[C@@H]1CO	0	0	-1	0	.	3
CN1CCN(C(=O)COc2ccc3ccccc3c2)CC1	3	0	0	1	0	1
COc1ccc2[nH]c(C)c(CCNCc3cc(OC)c(OC)c(OC)c3)c2c1	-2	-2	-1	-2	0	-1
SMILES	hgDAF12 agonist	ssDAF-12 act	DAX1 inh-1	SMARCA2 activ	DAX1 inh-2	hcDAF-12 act
O=C(Cc1c[nH]c2ccccc12)NNCc1ccc(N(CCCl)CCCl)cc1	1	49*	-1	-4	1	4
c1ccc(Cc2cnc(N3CCNCC3)nc2)cc1	0	-1	1	-3	.	0
COc1cc(C2c3cc4c(cc3CC3COC(=O)C32)OCO4)cc(OC)c1O (stereo not given)	-4	-1	4.2*	-3	-1	-1
CCCCCn1c(=O)c(C(=O)Nc2ccccc2)c(O)c2ccccc21	0	0	0	2	0	7.8*
Nc1ccc2ccccc2c1	0	0.9*	1	0	1	5
COCCCN=Cc1c(O)[nH]c(=S)[nH]c1=O	2	-1	1	-1	7.0*	-2
COc1ccc(OC)c(C(c2c(O)c3ccccc3oc2=O)c2c(C)n(C)n(-c3ccccc3)c2=O)c1 (stereo not given)	0	-1	0	0	6.6*	-1
CCN1CCN(c2ncnc3ccc(Br)cc23)CC1	5	-1	0	-3	4.4*	-1
CCOC(=O)[C@]12Cc3cc4ccccc4cc3[C@H]1N(Cc1ccccc1)C(=O)c1cc(OC)ccc12	5	-1	3.7*	1	.	0
O=C(Cn1nc(-c2ccc(Cl)cc2)ccc1=O)N1CCC2(CC1)OCCO2	-3	0	0	0	4.4*	-1
CC(C)C[C@H]1COc2cccc(N3CCN(C)CC3)c2S(=O)(=O)N1	1	-1	4.2*	-4	.	-1
CC(=O)NC(C)Cc1ccccc1 (stereo not given)	-1	-1	0	1	0	0
Cc1ccc2[nH]c(C)c(CCNCc3cccnc3)c2c1	-1	1.0*	0	-1	0	-1
O=C(N/N=C/c1c(O)n(CCC2=CCCCC2)c(=S)[nH]c1=O)c1ccccc1	11*	0	1	3	1	1
CC(Cc1ccccc1)NC(=O)c1ccc(N)cc1 (stereo not given)	9	1	1	5	4.8*	3
CC(=O)NCC1=C(c2ccc(S(C)(=O)=O)cc2)C[C@@H]2CC[C@H]1N2CCOc1ccccc1	4	-1	0	-1	.	-2
OC1(c2ccccc2)CCNC2CCCCC21 (stereo not given)	0	-1	0	-2	0	-1
Cc1cc(N2CCNC[C@H]2C)ccc1N1CC[C@H](O)C1	-3	-1	1	2	.	-2
CN(C)C(=O)Oc1ccc(OCc2nc3ccccc3[nH]2)cc1	11*	0	3	0	-2	3
CN1CC(C(=O)c2ccc(Cl)cc2)C(c2ccc(N(C)C)cc2)C1 (stereo not given)	0	0	1	0	4.2*	1
